MEX-5 binding: C. elegans MEX-5 TCR-2 RNA binding activity; AID 1832; actives 0.38% (n = 300,000); Q9XUB2; activity score (negative = inhibition of binding), % at 10 µM; MEX-5/FITC-TCR2 RNA binding, fluorescence polarization; active compounds read low;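 active means inhibition past about -25% in most replicates, and total fluorescence under double the plate's negative control median, limit read from the data; inconclusive means replicates evenly split on the limit, or fluorescence at least double controls; inactive means too little inhibition in most replicates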;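 further: 0% = DMSO and -100% = 5 µM competing unlabeled TCR2 RNA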
Bcl-xL primary: Bcl-xL (human) inhibition | actives 0.7% (n = 320,000) | GST-Bcl-xL / FITC-Bim BH3 peptide fluorescence polarization | AID 2129 | inhibition, % at 10.9 µM | Q07817;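 active means inhibition above the mean of all tested compounds plus 3 SD, cutoff set per campaign, cut at about 30% in these data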;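 further: 0% = DMSO wells and 100% = unlabeled Bim-BH3 peptide competitor; inhibitors lower millipolarization by displacing the labeled peptide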
Target sequence (Q07817 whole entry, looked up): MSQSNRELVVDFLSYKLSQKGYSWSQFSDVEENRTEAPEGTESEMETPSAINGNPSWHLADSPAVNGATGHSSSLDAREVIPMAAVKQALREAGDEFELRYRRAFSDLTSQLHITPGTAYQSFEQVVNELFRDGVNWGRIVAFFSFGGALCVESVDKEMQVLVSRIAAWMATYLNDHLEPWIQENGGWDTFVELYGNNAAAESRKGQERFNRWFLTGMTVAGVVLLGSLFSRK
GLD-1 TGE inh: GLD-1-TGE RNA interaction inhibition (C. elegans); Q17339; purified GLD-1 + fluorescein TGE RNA, fluorescence polarization; inhibition, % at 5.96 µM; actives 0.44% (n = 320,000);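 active means percent inhibition above a per-plate cutoff, the plate mean of test compounds plus 3 SD, cut at about 30% in these data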;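 further: 0% = DMSO wells with GLD-1 and probe and 100% = wells lacking GLD-1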
EBV gp42 block: blocks Epstein-Barr virus glycoprotein 42 binding | Q1HVG2 | Fluorescence polarization binding assay, mP read-out | inhibition, % (tested at 21.74 µM) | actives 0.42% (n = 220,000); in the data active means inhibition above about 50%
Target sequence (Q1HVG2 whole entry, looked up): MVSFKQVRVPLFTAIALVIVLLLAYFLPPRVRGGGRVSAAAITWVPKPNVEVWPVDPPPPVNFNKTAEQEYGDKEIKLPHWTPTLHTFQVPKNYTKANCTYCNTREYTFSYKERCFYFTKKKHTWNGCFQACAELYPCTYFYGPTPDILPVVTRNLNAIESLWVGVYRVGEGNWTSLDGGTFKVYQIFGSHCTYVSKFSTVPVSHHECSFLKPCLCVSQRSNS
eLon inh: inhibits E. coli Lon protease. AID 602123. purified E. coli Lon protease, fluorescence polarization. P0A9M0. inhibition, % at 7.94 µM. actives 0.42% (n = 360,000); in the data active means inhibition above about 13%, passing the limit was not always enough;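 further: 0% = enzyme with probe and DMSO and 100% = no enzyme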
* marks the source's active call; other numbers are inactive results; ? = inconclusive; . = not tested or not shown; + = active, no number. A selection: hits, their analogues and other compounds. The true share with any hit is near 1.3%.

SMILES	MEX-5 binding	Bcl-xL primary	GLD-1 TGE inh	EBV gp42 block	eLon inh
COc1cccc2c1NC(C(=O)O)C1CC=CC21 (stereo unspecified)	-76.4*	78.5*	4.1	62.5*	-11.7
COCCN(C(=O)Cc1ccc(S(=O)(=O)N2CCOCC2)s1)c1c(N)n(CC(C)C)c(=O)[nH]c1=O	.	.	.	.	2.1
O=[N+]([O-])c1cccc(C=Nc2cccc3ccccc23)c1O	-6.4	-1.4	0.7	.	14.6
Cc1ccc(S(=O)(=O)N2CN(Cc3ccco3)c3nc4ccccc4nc32)cc1	2.0	17.1	21.9	-10.9	2.8
Oc1c(C=Nc2ccccc2)sc(=S)n1Cc1ccccc1	-43.5*	-25.3	-18.5	-57.6	-24.3
COc1cccc(CN(C)C(=O)c2ccc3nccnc3c2)c1	1.4	41.0*	10.1	29.1	-14.9
O=C(NCc1cc(C(F)(F)F)ccc1Cl)c1cccc2c1C(=O)c1ccc(N3CCC(Cc4ccccc4)CC3)cc1S2(=O)=O	.	.	158.8*	.	-9.8
NC(=O)c1nsc(C(=O)N(CC(=O)NC2CCCCC2)c2ccc(Cl)cc2)c1N	-0.3	4.9	-7.0	.	-0.5
Cc1ccc2nc3c(cc(C(=O)NCc4ccco4)c(=N)n3C3CCCC3)c(=O)n2c1	-11.9	69.0*	37.5*	.	-2.0
CC(=O)Nc1nc2n(n1)C(c1ccc(F)cc1)C=C(c1ccccc1)N2 (stereo unspecified)	-16.8	52.1*	37.0*	33.5	10.5
O=C1/C(=C\c2cc([N+](=O)[O-])ccc2O)SC(=S)N1Cc1ccc(Cl)cc1	?	75.6*	46.8*	.	-235.5
OCCOCCN1CCN(C2=Nc3ccccc3Sc3ccccc32)CC1	0.9	1.3	0.8	-10.8	-1.8
O=c1c2ccccc2c2ccccc2c(=O)n1Nc1ccccc1	.	.	.	.	1.3
O=C1N(c2cccc(Cl)c2)C(c2ccccc2)N2CCCN12 (stereo unspecified)	1.2	3.1	-4.4	-20.6	-20.3
O=C(O)c1cccc2c1C(=O)c1ccccc1-2	1.3	3.7	2.0	-5.8	-6.5
Cc1sc2nc3ccc(NCc4ccco4)nn3c(=O)c2c1C	.	34.5*	10.1	10.6	7.2
N=c1c(S(=O)(=O)c2ccc(Br)cc2)cc2c(=O)n3ccccc3nc2n1Cc1ccccc1	0.4	0.5	0.2	.	-4.6
COc1ccc2c3c(cccc13)OC2=O	-1.3	0.3	-0.1	.	7.5
CC1CN(C2CC(C)(C)NC(C)(C)C2)CCC1=O (stereo unspecified)	-47.5*	6.5	0.6	-30.4	-6.5
N#CCC(N)=C(C#N)C#N	-37.6*	20.5	15.0	-1.6	-2.5
CC(C)(C)CNC(=O)c1cccc2c1C(=O)c1ccc(N3CCCC3)cc1S2(=O)=O	.	.	31.6*	.	-50.2
Nc1cccc2c1C(=O)N(C(=O)c1ccc(Cl)c(S(=O)(=O)N3CCCCCC3)c1)C2=O	-0.2	37.2*	26.4	-3.0	8.4
CCN(CC)c1ccc(C=Nc2cc(C)ccc2C)c(O)c1	-0.3	-4.3	6.0	-3.4	-4.7
O=C(N/N=C/c1ccc(Br)cc1)c1ccc(NC(=O)c2ccccc2)cc1	.	.	.	.	-5.6
COc1ccc(N/C(=C(/C(Cl)=C(Cl)Cl)[N+](=O)[O-])n2nnc3ccccc32)cc1	-42.4*	39.2*	17.6	15.1	.
SMILES	MEX-5 binding	Bcl-xL primary	GLD-1 TGE inh	EBV gp42 block	eLon inh
NS(=O)(=O)c1ccc(NC(=S)NNC(=O)CCC(=O)Nc2ccccc2Cl)cc1	-30.7*	0.5	-1.5	.	-4.0
COC(=O)[C@@H](Cc1c[nH]c2ccccc12)NC(=O)c1cc(=O)[nH]c2ccccc12	-1.8	3.9	6.4	2.6	-15.4
COc1cc(/C=N\NC(=O)c2ccc(-c3ccccc3)cc2)ccc1OCC(N)=O	-1.4	.	.	.	-2.4
COC(=O)CCC(=O)OC1(C)C(=O)C=C2C=C(C3CC3)N(c3cccc(C#N)c3)C=C2C1=O (stereo unspecified)	-16.8	46.9*	30.6	13.7	14.5
Cc1cc(C(=O)Nc2ccccc2)c2ccccc2n1	-3.5	0.4	-6.2	.	-5.4
O=C(c1nc2n(n1)C(c1ccc(Cl)cc1)C=C(c1ccccc1)N2)N1CCOCC1 (stereo unspecified)	-16.5	65.2*	47.8*	77.4*	11.8
COc1ccc(/C=c2\sc3nc(-c4ccccc4OC)nn3c2=O)c(OC)c1	-32.6*	0.9	3.9	15.6	-10.1
COc1cccc(N=Nc2c(=O)[nH]n3c(=O)c4c([nH]c23)CCC4)c1	-3.6	15.5	1.0	-0.4	-5.3
Clc1ccccc1-c1cccc2nccn12	.	.	.	.	-1.0
Cc1ccc(CNC(=O)CSc2ccsc2[N+](=O)[O-])cc1	0.6	6.0	4.6	3.7	2.3
Cn1c(SCC(=O)Nc2ccc3nc(SCC(=O)N4CCCC4)sc3c2)nnc1-c1ccccc1	2.5	10.8	-0.4	83.0*	.
N#CC1=C(N)C(C#N)(C#N)C(c2ccc[nH]2)C2CCCC=C12 (stereo unspecified)	-17.5	66.8*	77.5*	8.3	8.1
CC(=O)Nc1nnc(SCc2cccc(F)c2)s1	-2.1	47.2*	0.1	-18.7	-3.6
COc1ccc(OC)c2c1C(=O)c1ccccc1C2=O	?	+	+	+	.
CC(=O)OC(/C(O)=C(\C#N)c1nc2ccccc2[nH]1)c1ccccc1 (stereo unspecified)	0.4	5.1	0.6	18.1	-2.4
O=C(CN(Cc1ccc(F)cc1)C(=O)CCC(=O)Nc1ccccn1)NCCc1ccccc1	0.2	1.4	-0.5	.	-3.6
CC(C)(C)c1ccc(S(=O)(=O)N2CCN(Cc3cc4c(cc3O)OCO4)CC2)cc1	.	1.0	3.1	.	0.7
CC1(OC(=O)C2CCCC2)C(=O)C=C2C=C(c3ccsc3)N(C3CCCCC3)C=C2C1=O (stereo unspecified)	-2.5	30.2*	24.4	23.9	14.0
ClN=C1C=CC=CC1=NCl	.	.	.	.	-0.8
Oc1cccc(/C=N/N=C/c2cccc(O)c2O)c1O	-37.2*	3.5	-1.2	.	-3.7
COc1cccc(NC(=O)COC(=O)CNC(=O)C2CCCCC2)c1	.	2.0	2.2	.	7.0
CC1(OC(=O)C2CCCC2)C(=O)C=C2C=C(c3ccsc3)N(CC3CC3)C=C2C1=O (stereo unspecified)	1.0	27.2	16.9	-15.4	8.9
Cc1cccc(NC(=S)N2N=CCC2c2ccccc2)c1 (stereo unspecified)	0.6	5.5	0.7	-2.7	-7.7
N#CCC(=O)Nc1ccc(C(=O)NCC(c2ccco2)N2CCCCC2)cc1 (stereo unspecified)	3.8	-31.1	-43.3	-20.1	-111.5
COC(=O)c1ccc(COC(=O)c2ccc(-n3cnnn3)cc2)o1	-1.1	-0.6	1.2	-27.4	-7.4

Source: PubChem BioAssay (several laboratories)
